The panel holds about 83,000 compounds, 20% with a hit somewhere; the sample as a whole holds those more often.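 Step 1: grow cells in 96-well plates. Step 2: add test compound at a single concentration. Step 3: incubate 48 h. Step 4: record percent growth.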 A number with no mark means an inactive call. The source made the active and inactive calls. How the source made its calls: active means growth percent below 10; inactive means the rest.
Tests used:
Test in all cases: NCI-60 one-dose screen, 48 h (100 = growth as untreated, 0 = no growth, -100 = all killed)
Settings in all cases: 10 µM unless noted
[1] = tested on: HCT-15 colon
[2] = tested on: HT29 colon
[3] = tested on: SNB-75 CNS
[4] = tested on: SNB-19 CNS
[5] = tested on: U251 CNS
[6] = tested on: PC-3 prostate
[7] = tested on: SK-MEL-5 melanoma
[8] = tested on: UACC-62 melanoma
[9] = tested on: LOX IMVI melanoma
[10] = tested on: SK-MEL-28 melanoma

| SMILES | growth [1] | growth [2] | growth [3] | growth [4] | growth [5] | growth [6] | growth [7] | growth [8] | growth [9] | growth [10] |
| --- | --- | --- | --- | --- | --- | --- | --- | --- | --- | --- |
| CN1CCN(Cc2ccc(NC(=O)c3cncc(C#Cc4cnccc4C#N)c3)cc2C(F)(F)F)CC1 | 55% | 27.5% | 122% | 102% | 77.3% | 91.7% | 54% | 41.5% | 12.4% | 30.1% |
| CNC(=O)c1[nH]cc(-c2ccccc2)c1-c1cc(OC)c2c(c1OC)OCO2 | 104% | 91.5% | 70.9% | 90.6% | 96% | 98.3% | 105% | 90.8% | 98.5% | 108% |
| O=c1c2cc(F)ccc2sc2c(NCCO)nc3ccccc3c12 | 101% | 107% | 87% | 94% | 97.6% | 105% | 99.4% | 94.2% | 97.2% | 126% |
| C/C(=N/NC(N)=S)c1sc(Nc2cccc(Cl)c2)nc1C | 57.8% | 79% | 120% | 87.9% | 89.8% | 74.8% | 87.1% | 92.9% | 63.6% | 94.8% |
| BrCCCc1n(Cc2ccc3ccccc3c2)c2ccccc2[n+]1Cc1ccc2ccccc2c1 | -60.6% (active) | -50.8% (active) | -71.5% (active) | -33.3% (active) | -91.9% (active) | -69.1% (active) | -95.3% (active) | -76.2% (active) | -93.8% (active) | -75.8% (active) |
| COc1ccc([C@H]2c3cc(OC)c(OC)cc3C=C(C=O)C2CO)cc1OC (stereo not given in full) | 43.1% | 19% | 15.8% | 50.9% | 36.2% | 29% | 24.6% | 33.9% | 46.3% | 55.3% |
| COc1ccc(OC)c(/C=C/C(=O)N/N=C/c2ccccc2)c1 | 42% | 20.7% | 41.1% | 47.9% | 43.5% | 63.5% | 30.8% | 61% | 42.1% | 65.5% |
| N#Cc1c(-c2ccc(Cl)cc2)nc2c(c(-c3ccccc3)nn2-c2ccccc2)c1-c1ccc(O)cc1 | 27.2% | 91.8% | 42.6% | 65% | 34% | 12% | 56.3% | 53.6% | 26.5% | 56.4% |
| COC(=O)Nc1ccc(-c2nc(-c3cccc(OC)c3)c(-c3ccnc(Br)c3)[nH]2)cc1 | 17.8% | 50.5% | 37.5% | 61.6% | 51.5% | 34% | 50.2% | 47.2% | 23.6% | 62.3% |
| Cc1cc2[nH]c(=O)c3c4ncccc4cn3c2cc1C | 5.25% (active) | -23.7% (active) | 99.4% | 50.2% | 24.1% | 57.1% | 70% | -8.94% (active) | -83.3% (active) | 95.1% |
| Cc1ccc(-c2nc(SCC(=O)Nc3nc(-c4ccc(Cl)cc4)cs3)[nH]c(=O)c2C#N)cc1 | 90.2% | 95.9% | 87.4% | 108% | 94% | 90.3% | 102% | 90.5% | 108% | 108% |
| CC1CN(C2CCCCC2)C(=S)N(c2ccccc2)C1=O (stereo not given) | 103% | 111% | 92.1% | 101% | 105% | 90.1% | 104% | 105% | 105% | 114% |
| O=c1c2cc(F)ccc2sc2c(NCCCNCCO)nc3ccc(F)cc3c12 | 47.9% | -0.699% (active) | 54.2% | 72.6% | 38.4% | 50.6% | 80.7% | 88.6% | -76.7% (active) | 94% |
| CC1(C)C2CC1C1(/C=N\Nc3ccccc3)C(C2)C(C#N)(C#N)C1(C#N)C#N (stereo not given) | 87.3% | 102% | 91.4% | 96.2% | 94.8% | 72.2% | 94.4% | 58.5% | 52.2% | 106% |
| COc1cc2cc(Oc3ccc(NC(=O)Nc4ccc(Cl)c(C(F)(F)F)c4)cc3)c(C)nc2cc1OCCN1CCOCC1 | 13.7% | 12% | 53.3% | 24.4% | 14.8% | 13% | -34.7% (active) | 29.9% | 9.99% (active) | 42.9% |
| COc1ccc(C2=Nn3c(nnc3-c3cc(Cl)cc(Cl)c3Cl)SC2)cc1 | 12.1% | -28.8% (active) | 22.7% | 14.3% | 18.5% | 18.1% | -13.5% (active) | 41.1% | 23.7% | 47.7% |
| CNC(C)[C@H]1CCC2C3CCC4C[C@@H](N(C)C(=O)c5ccccc5)CC[C@]4(C)C3CC[C@@]21C (stereo not given in full) | -42.2% (active) | -33.3% (active) | 15.5% | 66.6% | 29.9% | 16.3% | -74.2% (active) | -66% (active) | -52.2% (active) | -71.4% (active) |
| N#Cc1cccc(NC(=O)c2cc(-c3ccc(F)cc3F)ccc2O)c1 | 13.3% | 104% | 11.5% | 13.7% | 13% | 20.3% | -98.5% (active) | 13.7% | 13.2% | 25.6% |
| C=C(C)C1CCC2(C)OC2C1 (stereo not given) | 112% | 109% | 80.4% | 110% | 118% | 109% | 109% | 103% | 108% | 127% |
| COC(=O)/C=C1\S/C(=N\Nc2ccc([N+](=O)[O-])cc2[N+](=O)[O-])N(C2CCCCC2)C1=O | 11% | 26.7% | 51.4% | 51.3% | 25.8% | 18.4% | 82.4% | 38.7% | 72.4% | 86.5% |
| CCN1C(=O)N(CC)C2Nn3c(s/c(=C4\C(=O)N(CCC(C)C)c5ccccc54)c3=O)=NC21 (stereo not given) | 47% | 112% | 59.2% | 88.6% | 87.7% | 63.2% | 89.5% | 67.1% | 91.7% | 78.6% |
| COc1nc2ccc(C)cc2cc1-c1nc2c(cnn2-c2ccc(Br)cc2)c(=O)[nH]1 | 40.5% | 10.3% | 25.9% | 41.8% | 15.2% | 28.1% | 51.1% | 29.1% | 34.1% | 39.3% |
| O=c1c2cc(F)ccc2sc2c(NCCCNCCO)nc3ccccc3c12 | -9.91% (active) | -53.3% (active) | 53.8% | 58.5% | 6.22% (active) | 25.2% | 70.5% | -39.4% (active) | -94.1% (active) | 28.1% |
| Cc1nc2ccccc2c(/C=C/c2ccc(Cl)cc2)c1C(=O)/C=C/c1cccs1 | 52.1% | 52.8% | 56.7% | 86.7% | 77.5% | 54% | 76.6% | 68.4% | 79.6% | 95.7% |
| CS(=O)(=O)Nc1cc(-c2ccc3ncnc(Nc4cccc(Cl)c4F)c3c2)cnc1Cl | 41.9% | 47.6% | 9.28% (active) | 46.4% | 33.6% | 41.4% | 24.7% | 8.37% (active) | 4.21% (active) | 24.6% |
| C=C1CC[C@H](C(C)C)[C@@H]2[C@H]1[C@H]1CC(=C)[C@@H](O)CC[C@@](C)(O)[C@@H]2O1 | 107% | 101% | 88.1% | 91.5% | 106% | 89.9% | 100% | 92.8% | 93.8% | 105% |
| CC(=O)OC[C@H]1OC(Sc2sc(C(=O)c3ccc(Cl)cc3)c(N)c2-c2nc3ccccc3s2)[C@H](OC(C)=O)[C@@H](OC(C)=O)[C@@H]1OC(C)=O (stereo not given in full) | 82.3% | 81% | 50.1% | 92.8% | 88.6% | 83.4% | 85.2% | 97.9% | 68.8% | 94.2% |
